Screens deposited in PubChem BioAssay by National Center for Advancing Translational Sciences (NCATS).
S2 tox – viability counter-screen for ATXN expression inhibitors; AID 651635; S2 cells (HEK-293 line with an ATXN2-luciferase reporter) viability, CellTiter-Fluor protease fluorescence, 24 h; Potency, µM (top dose mostly 56.7 µM), actives largely listed as cytotoxic; 400,000 compounds, 0.49% hits; further: nearly all actives have a fitted effect of over 40% in size
HepG2 tox – kills HepG2 cells in TGF-b inhibitor counter-screen | HepG2 CAGA-GFP viability, ATP luminescence, 18 h | Potency, µM (series often up to 46.1 µM), without a hit: at the top dose activity change, negative = cytotoxicity, hits mostly cytotoxic | 410,000 compounds, 0.76% hits
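CellTiter-Glo luminescence gave cytotoxicity after 18 hours at 37 degrees C. The cells were HepG2 CAGA-GFP in 1% FBS DMEM, stimulated with 500 pg/mL TGF-beta after compound addition. %Activity was normalised to no-cell wells (complete cell-killing) and DMSO (no toxicity), and curves were fitted and classified.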
TGFb inhibitor – TGF-b pathway inhibition; HepG2 CAGA-GFP TGF-b/SMAD3 reporter, GFP fluorescence, 18 h; TGF-beta stimulated, 500 pg/mL final; Potency, µM (titrated, usually from 46.1 µM), without a hit: at the highest dose activity, negative = inhibition, actives largely listed as inhibitors; 410,000 compounds, 1.2% hits; AID 588855; further: on the % scale 0 is the no-effect control and ±100 the full control effect; nearly all actives have a fitted effect of over 65% in size
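Smad-responsive CAGA-GFP expression was quantified in HEPG2 cells exposed to compounds and 500 pg/mL final TGF-beta for 18 h at 37 degrees C; unstimulated wells defined full inhibition.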
Gal4-VP16 FLuc – inhibits Gal4-VP16 luciferase reporter, ROR gamma counter-screen; Drosophila S2 Gal4-VP16 UAS-luciferase, luminescence, 20 h; Potency, µM (titrated, usually from 53.6 µM), without a hit: top-dose activity, negative = inhibition, most hits filed as inhibitors; 310,000 compounds, 3.5% hits; AID 2546;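 further: Gal4-VP16 expression switched on by copper sulfate through the metallothionein promoter; on the % scale 0 is the no-effect control and ±100 the full control effect; nearly all actives have a fitted effect of over 50% in size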
RORgamma inh – ROR gamma (mouse) transcription inhibition; Drosophila S2 Gal4-RORgamma UAS-luciferase reporter, 20 h; Potency, µM (doses to about 53.6 µM), inactives show top-dose activity change, negative = inhibition, most hits filed as inhibitors; 310,000 compounds, 5.4% hits; AID 2551; further: on the % scale 0 is the no-effect control and ±100 the full control effect; nearly all actives have a fitted effect of over 60% in size
Target sequence (P51450 whole entry, looked up, the tested form may be a part): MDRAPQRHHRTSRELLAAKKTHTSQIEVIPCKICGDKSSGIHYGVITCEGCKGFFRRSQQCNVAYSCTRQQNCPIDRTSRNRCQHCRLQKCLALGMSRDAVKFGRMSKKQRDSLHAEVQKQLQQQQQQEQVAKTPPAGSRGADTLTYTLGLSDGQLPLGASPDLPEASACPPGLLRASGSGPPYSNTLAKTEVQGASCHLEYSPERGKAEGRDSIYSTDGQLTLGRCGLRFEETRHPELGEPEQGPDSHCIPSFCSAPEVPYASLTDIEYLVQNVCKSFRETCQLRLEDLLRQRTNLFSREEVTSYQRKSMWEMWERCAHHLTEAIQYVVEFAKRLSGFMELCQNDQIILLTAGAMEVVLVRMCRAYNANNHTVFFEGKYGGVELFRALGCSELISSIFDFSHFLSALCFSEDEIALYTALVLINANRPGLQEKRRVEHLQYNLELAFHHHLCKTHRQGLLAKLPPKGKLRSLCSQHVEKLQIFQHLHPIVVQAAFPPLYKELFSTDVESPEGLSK
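Using a luciferase readout, inhibitors were identified by reduced reporter activity in Drosophila cells coexpressing a copper-inducible Gal4–ROR gamma fusion and UAS-driven Photinus luciferase, incubated 20 hr after 700 uM copper sulfate.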
ATXN2 expr inh – inhibitors of ATXN2 expression; HEK-293 ATXN2-luciferase reporter, luminescence, 24 h; Potency, µM (titrated, usually from 57 µM), for inactives: at the top dose activity change, negative = inhibition, most hits filed as inhibitors; 360,000 compounds, 0.72% hits; further: on the % scale 0 is the no-effect control and ±100 the full control effect; nearly all actives have a fitted effect of over 55% in size
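ATXN2-luciferase reporter cells (luciferase flanked by upstream and downstream ATXN2 gene portions) were treated 24 h at 37 °C with compounds at up to 57 uM. SteadyGlo luminescence gave expression; GF-AFC fluorescence gave viability.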
Numbers without * were called inactive; i = inactive; ? = inconclusive; nt = not tested or not shown; [ ] = dose if it differs, or a comment. This is a sample that favours compounds with a hit; in the whole collection about 6.1% have one here. The call rests on the fitted dose curve; in most records, active means well fitted curve in the direction sought with a large enough effect; inconclusive means small, poorly fitted or top-dose-only effect, or another doubt; inactive means no such curve, though single readings can be large; an effect the other way counts as inactive or inconclusive. Potency means the concentration at half of the fitted maximal effect.

SMILES | S2 tox | HepG2 tox | TGFb inhibitor | Gal4-VP16 FLuc | RORgamma inh | ATXN2 expr inh
COC(=O)C1CCCCN1Cc1ccc2c(c1)CN(C(=O)c1ccc(C)s1)CCO2 (stereo not given) | i | nt | nt | nt | nt | nt
Cc1ccc(CNC(=O)CN2C(=O)C3CCCCN3c3ccc(C(=O)N4CCCC4)cc32)cc1 (stereo not given) | ? | 2.2% | ? | nt | nt | -3.4%
CCCN(CCC)C(=S)NC(=O)c1ccc(Cl)cc1Cl | i | -17.7% | ? | 0.891µM* | 0.282µM* | -23.6%
COc1ccc(/C=N/NC(=O)CCn2cnc(-c3ccccc3)c2-c2ccccc2)cc1 | i | -35.1% | 11.2µM* | -20.5% | ? | -17.6%
CC(=O)c1ccc(F)c(-c2cc(C)cc3c2OC(CNC(=O)Cc2ccc4c(c2)OCO4)C3)c1 (stereo not given) | i | nt | nt | nt | nt | nt
C(=C/c1nccc2c1[nH]c1ccccc12)/c1ccc2c(c1)OCO2 | nt | -49.3% | ? | -24.1% | 0.891µM* | 1.2%
c1ccc(-c2nc3ccccc3[nH]2)nc1 | i | -46.9% | -13.3% | 6.31µM* | 5.62µM* | 21.0%
Cc1ccc2cc(/C=N/NC(=O)c3ccccc3O)c(Cl)nc2c1 | i | -7.0% | ? | ? | 2.82µM* | 4.4%
COC(=O)c1ccc2c(=O)n(CCCCCC(=O)N3CCN(c4ccc(OC)cc4)CC3)c(=O)[nH]c2c1 | nt | 5.0% | 29.5% | nt | nt | nt
O=c1c(CN2CCN(c3ccccn3)CC2)coc2ccccc12 | i | -11.4% | 0.3% | -11.1% | 3.6% | -5.5%
Cc1cc(Nc2ccc(Cl)cc2C)nc(-n2nc(C)cc2C)n1 | nt | -31.1% | -7.1% | nt | nt | nt
O=C(CCN1CCOCC1)NNC(=S)NC(=O)c1ccc(Br)cc1 | i | -21.6% | -3.7% | ? | 11.2µM* | -26.2%
NC(=S)C1COc2ccccc2O1 (stereo not given) | i | -49.0% | 0.0% | -29.3% | 12.6µM* | 0.0%
O=S(=O)(Nc1cccc(-c2ccc(N3CCCCC3)nn2)c1)c1cccc(F)c1 | ? | -17.4% | -5.7% | nt | nt | 28.9%
O=[N+]([O-])c1ccc(O)c(/C=N/Nc2nc3ccccc3[nH]2)c1 | ? | -26.0% | ? | 5.62µM* | 6.31µM* | ?
CCn1c(-c2cc(-c3ccc(OC(C)C)cc3)nc3ccccc23)n[nH]c1=S | i | -21.0% | ? | ? | 12.6µM* | 39.7%
O=C(CSc1nc(=O)n(Cc2ccco2)c2c1CCC2)Nc1cccc(F)c1 | i | -22.4% | 7.94µM* | nt | nt | ?
COc1cc(C(=O)NC(=S)N2CCCCCC2)cc(OC)c1OC | i | 7.1% | -4.7% | 2.82µM* | 0.891µM* | nt
CC(NC(=S)NCc1ccccc1)C12CC3CC(CC(C3)C1)C2 (stereo not given) | i | -0.6% | -6.6% | ? | 2.82µM* | 2.5%
O=C(Oc1c(CN2CCOCC2)cc(Cl)c2cccnc12)c1ccc(F)cc1 | ? | -39.4% | ? | -15.4% | -5.4% | ?
COc1ccc(Cc2nnc(N/N=C/c3ccc(Br)cc3)[nH]c2=O)cc1OC | i | -8.1% | -0.5% | -7.6% | 13.2% | 0.9%
CCOc1cc(/C=N/Nc2nc(N3CCCC3)nc(N3CCCC3)n2)ccc1O | i | 0.2% | ? | 5.01µM* | 5.62µM* | -13.1%
CCn1c(COc2ccccc2C)nnc1SCC(=O)CC(=O)Nc1ccccc1OC | i | -12.6% | -12.7% | 12.6µM* | 10µM* | -3.7%
COc1ccc(CC(=O)Nc2cccc(S(=O)(=O)N3CCCCCC3)c2)cc1OC | i | 1.9% | ? | 11.2µM* | -25.0% | -36.3%
Cc1ccc2c(c1)N(C(=O)Nc1cccc3c1CCCC3)CC(C)O2 (stereo not given) | nt | -34.1% | -46.8% | nt | nt | nt
SMILES | S2 tox | HepG2 tox | TGFb inhibitor | Gal4-VP16 FLuc | RORgamma inh | ATXN2 expr inh
CCC1OC(=O)C[C@@H](O)[C@H](C)[C@@H](O[C@@H]2O[C@H](C)C[C@H](N(C)C)[C@H]2O)[C@@H](CC=O)C[C@@H](C)C(=O)/C=C/[C@]2(C)OC2C1C (stereo not given in full) | 15.8µM* | nt | nt | nt | nt | nt
O=[N+]([O-])c1ccc(NN=Cc2ccccc2O)nc1 | nt | -58.8% | ? | nt | nt | ?
CN=C1N[C@H](c2ccccc2)N(c2ccccc2)S1 | nt | -1.5% | -1.6% | 28.2µM* | 10µM* | nt
Fc1ccccc1/C=N/Nc1ncnc2ccccc12 | i | -46.7% | ? | 4.47µM* | 2.82µM* | -9.1%
COc1ccc2nc(-c3ccco3)c(-c3ccco3)nc2c1 | nt | 4.6% | -0.2% | -29.1% | ? | 54.7%
CCOc1cccc(-c2c(C(=O)N/N=C/c3ccc(C)o3)nnn2-c2nonc2N)c1 | i | 3.7% | 4.2% | ? | 10µM* | -2.2%
CC#CCC(C)[C@H](O)/C=C/[C@@H]1[C@H]2C/C(=C/CCCC(=O)O)C[C@H]2C[C@H]1O (stereo not given in full) | i | nt | nt | nt | nt | nt
COc1ccc(Nc2c3c(nc4ccccc24)CCCC3)cc1OC | i | -12.0% | ? | -10.7% | -18.5% | ?
Cc1ccccc1CN1CCC(n2nccc2NC(=O)CCCc2ccccc2)CC1 | i | 17.8µM* | -0.8% | -6.1% | -14.2% | nt
C=C1C(=O)[C@]23C[C@H]1CC[C@H]2[C@]1(C)[C@@H](OC(C)=O)CC[C@@](C)(C(=O)OC)[C@H]1C[C@@H]3OC(C)=O | 31.6µM* | 5.62µM* | ? | nt | nt | ?
CN(c1ccccc1)c1ccc(/C=N/NC(=O)CC#N)cc1 | i | -6.7% | -9.1% | ? | ? | 12.6µM*
CCN(CC)c1nc2c(S(=O)(=O)c3cccc(Cl)c3)nnn2c2ccsc12 | nt | -25.9% | ? | nt | nt | nt
Cc1ccc(C)c(NC(=O)Cn2c(=O)nc(-c3ccccc3)c3ccccc32)c1 | nt | -1.7% | 1.1% | nt | nt | nt
CCN1CCN(c2ncnc3c2cnn3-c2cc(Cl)ccc2C)CC1 | ? | 0.3% | 11.5% | nt | nt | -19.9%
COc1ccccc1-n1ncc2c(=O)[nH]c(SCC(=O)Nc3cccc(F)c3)nc21 | nt | 8.0% | -6.0% | nt | nt | nt
C=C1C=C(C(F)F)n2ncc(C(=O)NCc3ccc(Cl)cc3)c2N1 | nt | -2.3% | 2.5% | nt | nt | nt
Cc1ccc(-c2nc(CS(=O)CC(=O)NCc3ccccc3)c(C)o2)cc1 (stereo not given) | i | -18.6% | -22.3% | 5.6% | ? | -10.7%
